Hit rate of the full screen: of about 1,400 compounds, about 350 (25%) were called active. Inconclusive results (about 2%) are left out. The rule behind the calls is not given here. Not all results are given here. Potency and affinity values are given separately.
Experiment: inhibitors of Clostridioides difficile proliferation – 4-point retest, confirmation (AID 1224921);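 note: plate controls were DMSO wells for no effect and levofloxacin 16 µg/mL wells for full effect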
Conditions: Clostridioides difficile clinical isolate growth, OD600, 24 h, stronger effect = lower value; at 30 µM unless noted

Max activity, inactive:
CNC[C@@H]1Oc2cc(-c3cccnc3)ccc2S(=O)(=O)N([C@@H](C)CO)C[C@H]1C -5.58% [at 1.95 µM], COc1ccc(-c2cnc3c(c2)C(=O)N([C@H](C)CO)C[C@H](C)[C@H](CN(C)C(=O)Nc2ccc(F)cc2)O3)cc1 13.9%, Cc1ccc(-c2ccc3c(c2)O[C@H](CN(C)Cc2ccncc2)[C@H](C)CN([C@@H](C)CO)S3(=O)=O)cc1 37.3%, CCS(=O)(=O)Nc1ccc2c(c1)C(=O)N(C)C[C@@H](OC)[C@@H](C)CN(CC1CCCC1)[C@H](C)CO2 10.5%, C[C@H](CO)N1C[C@H](C)[C@@H](CN(C)Cc2ccncc2)Oc2cc(C3=CCCCC3)ccc2S1(=O)=O 25.5% [at 28.5 µM], O=C(C[C@@H]1C[C@@H]2c3cc(NC(=O)CC4CC4)ccc3O[C@@H]2[C@@H](CO)O1)NCc1cc(F)ccc1F 18.5%, CO[C@@H]1CN(C)C(=O)c2cc(NC(=O)C3CCC3)ccc2OC[C@@H](C)N(Cc2ccncc2)C[C@@H]1C -8.85% [at 8 µM], C[C@H]1CN([C@@H](C)CO)S(=O)(=O)c2ccc(-c3ccccc3F)cc2O[C@@H]1CN(C)Cc1cccnc1 16.6%, CO[C@@H]1CN(C)C(=O)c2ccc(NC(=O)c3ccc(Oc4ccccc4)cc3)cc2OC[C@@H](C)N(C(C)=O)C[C@H]1C -13.9% [at 2.1 µM], O=C(C[C@@H]1C=C[C@@H](NC(=O)c2cccc(F)c2)[C@H](CO)O1)Nc1nccs1 13.9%, COc1ccc(S(=O)(=O)Nc2ccc3c(c2)C(=O)N([C@@H](C)CO)C[C@@H](C)[C@@H](CN(C)C(=O)CCC(F)(F)F)OCCCC[C@H](C)O3)cc1 -14.1% [at 8 µM], CO[C@H]1CN(C)C(=O)c2cc(NS(=O)(=O)c3cccc(F)c3)ccc2OC[C@@H](C)N(Cc2cc(F)ccc2F)C[C@H]1C -7.98% [at 1.95 µM], C[C@H](CO)N1C[C@H](C)[C@@H](CN(C)Cc2cccnc2)Oc2cc(C#CC3CCCC3)ccc2S1(=O)=O 41.2%, CO[C@@H]1CN(C)C(=O)c2cc(NS(=O)(=O)c3ccc(Cl)cc3)ccc2OC[C@H](C)N(C(=O)NC(C)C)C[C@H]1C -5.33% [at 8 µM], CCCN1C[C@H](C)[C@@H](OC)CN(C)C(=O)c2cc(NC(=O)c3cccc(OC)c3)ccc2OC[C@@H]1C 12.1%, CO[C@H]1CN(C)C(=O)c2ccc(NC(C)=O)cc2OC[C@H](C)N(Cc2cccc(F)c2)C[C@H]1C -6.29% [at 1.95 µM], CCC(=O)Nc1ccc2c(c1)C(=O)N(C)C[C@H](OC)[C@@H](C)CN(C(=O)CN1CCOCC1)[C@@H](C)CO2 -6.29% [at 0.5 µM], CCCC#Cc1ccc([C@@H]2[C@@H](CO)N(S(=O)(=O)c3cccc(F)c3)[C@H]2C#N)cc1 12.2% [at 1.95 µM], CCC(=O)Nc1ccc2c(c1)OC[C@@H](C)N(C(=O)CC)C[C@@H](C)[C@@H](OC)CN(C)C2=O 3.79% [at 0.5 µM], C[C@H](CO)N1C[C@H](C)[C@H](CN(C)Cc2cccnc2)Oc2cc(C#CC3CCCC3)ccc2S1(=O)=O 20.9%, COc1ccc(NC(=O)Nc2cccc3c2O[C@H](CN(C)C(=O)NC2CCCCC2)[C@@H](C)CN([C@@H](C)CO)C3=O)cc1 7.95%, CO[C@@H]1CN(C)C(=O)c2cc(NC(=O)c3ccccc3)ccc2OC[C@H](C)N(C)C[C@@H]1C 18.3%, CN(C)C(=O)C[C@H]1CC[C@H](NC(=O)C2CCOCC2)[C@@H](CO)O1 -6%, COCC(=O)N1C[C@@H](C)[C@@H](OC)CN(C)C(=O)c2ccc(NC(=O)NC(C)C)cc2OC[C@@H]1C 17.9%, CCCC(=O)Nc1ccc2c(c1)C(=O)N(C)C[C@H](OC)[C@H](C)CN(Cc1ccccc1)[C@@H](C)CO2 25.4%, COCC(=O)Nc1ccc2c(c1)OC[C@@H](C)N(Cc1ccccc1OC)C[C@@H](C)[C@@H](OC)CN(C)C2=O 16.6%, CO[C@@H]1CN(C)C(=O)c2ccc(NC(C)=O)cc2OC[C@H](C)N(Cc2cccc(F)c2)C[C@H]1C 17.2%, C[C@H]1CN([C@@H](C)CO)C(=O)c2c(c3ccccc3n2C)-c2ccccc2CO[C@H]1CN(C)Cc1cccc(C(=O)O)c1 -5.44% [at 0.5 µM], COc1ccc(-c2ccc([C@@H]3[C@@H](C#N)N(C(=O)C4CCCC4)[C@H]3CO)cc2)cc1 25.6%, C/C=C/c1ccc2c(c1)O[C@@H](CN(C)C(=O)Cc1ccncc1)[C@H](C)CN([C@@H](C)CO)S2(=O)=O 11.6%, C[C@@H]1CN([C@H](C)CO)S(=O)(=O)c2ccc(C#CC3CC3)cc2O[C@H]1CN(C)Cc1ccccc1F 11.3% [at 1.95 µM], COCC(=O)Nc1ccc2c(c1)OC[C@@H](C)N(Cc1ccccc1)C[C@@H](C)[C@@H](OC)CN(C)C2=O -9.27% [at 1.95 µM], CCCNC(=O)Nc1ccc2c(c1)C(=O)N(C)C[C@@H](OC)[C@H](C)CN(Cc1ccccc1)[C@@H](C)CO2 16.6%, COc1cccc(C#Cc2ccc3c(c2)O[C@@H](CN(C)C)[C@@H](C)CN([C@H](C)CO)S3(=O)=O)c1 29.6%, CC(C)CC#Cc1ccc2c(c1)O[C@@H](CN(C)Cc1cccnc1)[C@@H](C)CN([C@@H](C)CO)S2(=O)=O 22.6%, O=C(C[C@@H]1C[C@H]2c3cc(NC(=O)Nc4ccc(C(F)(F)F)cc4)ccc3O[C@H]2[C@@H](CO)O1)NCCc1ccccc1 46.3%, COc1ccc(-c2ccc([C@@H]3[C@@H](C#N)N(C(=O)c4cccc(F)c4)[C@H]3CO)cc2)cc1 19.5%, COc1ccc(C#Cc2ccc3c(c2)O[C@@H](CN(C)C)[C@H](C)CN([C@H](C)CO)S3(=O)=O)cc1 12.4% [at 8 µM]
